Test results from PubChem BioAssay (NCATS).
Several values for one entry are separate records, joined by “and”; a condition that tells them apart may be missing. Equal entries are not always repeated. Inconclusive results are not listed. Entries that show only a call come without a potency. Some structures have more than one record in an assay (separate samples or runs), and their calls can disagree. Activity calls are given as the source filed them. The call rests on the fitted dose curve; in most records, active means well fitted curve in the direction sought with a large enough effect in the signal ratio, with a control signal flat (not every such curve was filed as active); inconclusive means small, poorly fitted or top-dose-only effect, or effect the other way, or a change in a side signal; inactive means no such curve, though single readings can be large or run the other way; the % refers to the signal ratio.

These compounds were tested against Estrogen receptor (Homo sapiens) (UniProt P03372) (assay: qHTS assay for small molecule antagonists of estrogen receptor alpha signaling (AID 588513)). Conditions: ER-alpha-UAS-bla HEK293, beta-lactamase ratio, antagonist mode; series mostly up to 76.9 µM.
Sequence of Estrogen receptor (Homo sapiens) (P03372 whole entry, looked up): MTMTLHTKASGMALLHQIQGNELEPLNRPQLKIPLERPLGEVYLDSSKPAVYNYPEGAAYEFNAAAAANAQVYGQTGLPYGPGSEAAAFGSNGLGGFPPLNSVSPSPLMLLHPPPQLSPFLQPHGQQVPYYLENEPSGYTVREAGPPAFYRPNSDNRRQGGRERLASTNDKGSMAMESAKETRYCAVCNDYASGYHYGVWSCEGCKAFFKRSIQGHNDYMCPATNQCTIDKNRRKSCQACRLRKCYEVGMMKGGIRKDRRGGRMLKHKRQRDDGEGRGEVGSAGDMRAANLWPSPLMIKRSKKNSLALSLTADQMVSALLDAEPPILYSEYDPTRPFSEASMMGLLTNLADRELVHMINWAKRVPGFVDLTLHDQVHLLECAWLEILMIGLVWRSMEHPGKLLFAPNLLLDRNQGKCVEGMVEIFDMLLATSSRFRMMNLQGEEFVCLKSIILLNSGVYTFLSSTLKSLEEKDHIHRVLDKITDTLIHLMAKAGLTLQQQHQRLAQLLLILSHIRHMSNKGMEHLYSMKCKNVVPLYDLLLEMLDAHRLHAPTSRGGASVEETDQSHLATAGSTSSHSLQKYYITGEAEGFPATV
Excerpt: NIH Chemical Genomics Center [NCGC]
U.S. Environmental Protection Agency [EPA]
National Institutes of Environmental Health Sciences [NIEHS]
National Toxicology Program [NTP]
Estrogen receptor alpha (ER-alpha) is an important member of nuclear hormone receptors. ER-alpha plays important role in breast cancer as well as in other women's health issues. The majority of breast cancers is estrogen receptor (ER) positive and depends on estrogen for growth. There is also growing concern for some of environmental chemicals which may contribute the increasing the incidence of breast cancer. Therefore, it is important to understand the effect of environmental chemicals in ER-alpha signaling pathway.
NCGC Assay Protocol Summary
Using a beta-lactamase reporter-gene under control of the ER response element, a cell-based assay [ER-alpha-UAS-bla GripTiteTM cell-Based Assay from Invitrogen] was used to measure ER-alpha signaling pathway in antagonist mode. ER-alpha-UAS-bla-GripTite HEK 293 cells were used with assay medium containing 2% charcoal/dextran treated FBS, 0.1 mM NEAA and 1 mM sodium pyruvate. Cells were cultured in this assay medium overnight in the flasks before the assay. The assay was performed in clear bottom black Greiner 1536-well plates. 17-beta-estradiol was used as a positive control in the screen. Library compounds were measured for their ability to inhibit the reporter gene activity. Compounds were screened in a titration series in 1536-well format. […] Data was normalized relative to 17-beta-estradiol control (0.5nM, 100%), and DMSO only wells (basal, 0%). Concentration-response titration points for each compound were fitted to the Hill equation yielding concentrations of half-maximal inhibition (IC50) and maximal response (efficacy) values.
qHTS protocol for ER-alpha beta-lactamase assay in antagonist mode
[Step] [Parameter] [Value] [Description]
1. Reagent; 5 uL; 5000 cells/well
2. Incubation; 37 C for 4 hrs
- Dose response, Start 38uM, 1:2 dilutions with duplicates
- Two columns with 38 and 19uM (final) concentration.
5. Agonist (Stimulator); 1uL; 17-beta-estradiol at 0.5nM (final) concentration
6. Incubation; 37 C for 18 hrs
7. Detection reagent; 1 uL of CCF4-dye
8. Incubation; RT for 2 hrs
9. Detection; Fluorescence; Envision plate reader or Acumen plate reader

Question: Which Potency does the source give for `Oc1ccc(/C=C/c2cc(O)cc(O)c2)cc1` here?
Answer: 31.6 µM [inhibitor] (active)

Question: `Oc1cccc(O)c1O` was tested. Which Potency did it give?
Answer: inactive

Question: Which Potency does the source give for `O=c1n(CC2CO2)c(=O)n(CC2CO2)c(=O)n1CC1CO1` (stereo not drawn) here?
Answer: inactive

Question: For `CC/C=C\C/C=C\C/C=C\CCCCCCCC(=O)O`, which Potency is on record?
Answer: inactive

Question: For `Cc1ccc(S(=O)(=O)NCl)cc1`, which Potency is on record?
Answer: inactive

Question: Which Potency does the source give for `Nc1ccc(N=Nc2ccccc2)c(N)n1` here?
Answer: inactive and 35.5 µM [inhibitor] (active)

Question: For `Cc1ccc(S(=O)(=O)O)cc1C`, which Potency is on record?
Answer: inactive

Question: How did the Potency turn out when `OB(O)O` was run?
Answer: inactive

Question: Which Potency does the source give for `OC[C@H]1O[C@@H]2O[C@H]3[C@H](O)[C@@H](O)[C@@H](O[C@H]4[C@H](O)[C@@H](O)[C@@H](O[C@H]5[C@H](O)[C@@H](O)[C@@H](O[C@H]6[C@H](O)[C@@H](O)[C@@H](O[C@H]7[C@H](O)[C@@H](O)[C@@H](O[C@H]1[C@H](O)[C@H]2O)O[C@@H]7CO)O[C@@H]6CO)O[C@@H]5CO)O[C@@H]4CO)O[C@@H]3CO` here?
Answer: inactive

Question: `NCCN` was tested. Which Potency did it give?
Answer: inactive

Question: How did the Potency turn out when `[O-][N+](=Nc1ccccc1)c1ccccc1` was run?
Answer: inactive

Question: With `CC1=CCC2CC1C2(C)C` (stereo not drawn) as the compound, how does the Potency read?
Answer: inactive

Question: How did the Potency turn out when `CC[C@H]1OC(=O)[C@H](C)[C@@H](O[C@H]2C[C@@](C)(OC)[C@@H](O)[C@H](C)O2)[C@H](C)[C@@H](O[C@@H]2O[C@H](C)C[C@H](N(C)C)[C@H]2O)[C@](C)(O)C[C@@H](C)CN(C)[C@H](C)[C@@H](O)[C@]1(C)O` was run?
Answer: inactive

Question: `NC(N)=O` was tested. Which Potency did it give?
Answer: inactive

Question: How did the Potency turn out when `COC(=O)c1ccccc1O` was run?
Answer: inactive

Question: How did the Potency turn out when `OCc1ccccc1` was run?
Answer: inactive

Question: With `CCCCC(CC)COS(=O)(=O)O` (stereo not drawn) as the compound, how does the Potency read?
Answer: inactive

Question: With `CC(C)(C)CC(C)(C)c1ccc(OCCO)cc1` as the compound, how does the Potency read?
Answer: inactive

Question: `NCCO/C=C/[C@H](N)C(=O)O` was tested. Which Potency did it give?
Answer: inactive

Question: With `CC(C)O` as the compound, how does the Potency read?
Answer: inactive

Question: Which Potency does the source give for `c1ccc2ccccc2c1` here?
Answer: inactive

Question: `C[C@H](CCC(=O)O)[C@H]1CC[C@H]2[C@@H]3[C@H](O)C[C@@H]4C[C@H](O)CC[C@]4(C)[C@H]3C[C@H](O)[C@]12C` was tested. Which Potency did it give?
Answer: inactive

Question: Which Potency does the source give for `OCl` here?
Answer: inactive

Question: Which Potency does the source give for `OCCOCCOCCO` here?
Answer: inactive

Question: `Nc1ncnc2c1ncn2[C@H]1CC[C@@H](CO)O1` was tested. Which Potency did it give?
Answer: inactive

Question: With `OCC(O)CO` as the compound, how does the Potency read?
Answer: inactive

Question: For `C[C@H](CCC(=O)O)[C@H]1CC[C@H]2[C@@H]3CC[C@@H]4C[C@H](O)CC[C@]4(C)[C@H]3C[C@H](O)[C@]12C`, which Potency is on record?
Answer: inactive

Question: For `C=C(C)C1CC=C(C)CC1` (stereo not drawn), which Potency is on record?
Answer: inactive
